# From ChEMBL document CHEMBL1157539, “Thousands of chemical starting points for antimalarial lead identification” (Nature, 2010)
# Columns and labels:
# Assay type in all cases: functional
# Plasmodium falciparum [1] = assay: GSK_TCMDC: Inhibition of Plasmodium falciparum 3D7 in whole red blood cells, using parasite LDH activity as an index of growth. Test compounds present at 2uM
# Plasmodium falciparum [2] = assay: GSK_TCMDC: Inhibition of Plasmodium falciparum Dd2 in whole red blood cells, using parasite LDH activity as an index of growth. Test compounds present at 2uM
# HepG2 = assay: GSK_TCMDC: Percent inhibition of human HepG2 cell line. Test compounds present at 10uM.
SMILES,Inhibition (Plasmodium falciparum [1]) [%],Inhibition (Plasmodium falciparum [2]) [%],Inhibition (HepG2) [%]
Cc1ccccc1OCCCN1CCN(CC(c2ccc(F)cc2)N2CCN(C(C)C)CC2)CC1.Cl (stereo unspecified),99,64,20
O=C(Nc1cccc(C(F)(F)F)c1)c1ccc(S(=O)(=O)NCC2CCCN(CC3CCCCC3)C2)cc1.O=C(O)C(F)(F)F (stereo unspecified),95,9,26
CCOc1cc(C=NNc2nc(C)cc(-n3nc(C)cc3C)n2)ccc1O,93,52,46
O=C(Nc1cccc(-c2ccc(-c3nc4ccccc4[nH]3)cc2)c1)c1csnn1,91,21,31
Br.CC1(C)NC(N)=NC(=N)N1OCCOc1ccc(Cc2ccccc2)cc1,94,26,62
Clc1ccc2nc(-c3cccnc3)[nH]c2c1,92,97,0
CCOc1ncccc1CN1CCC(N2CCc3cc(NC(=O)c4cc(C)on4)ccc32)C1 (stereo unspecified),89,96,0
CC(C)(C)c1ccccc1SC1=C(O)CC2(CCNCC2)OC1=O.Cl,99,0,0
CS(=O)(=O)c1ccc(CNCc2ccc(-c3cccc(-c4nc5ccccc5[nH]4)c3)cc2)cc1.O=C(O)C(F)(F)F,100,88,17
O=C(Nc1ccc(OC2CCN(Cc3ccccc3)C2)c(Cl)c1)c1ccc(F)cc1.O=C(O)C(F)(F)F (stereo unspecified),90,87,7
N#Cc1ccc(Cn2ccc3c4c(N)nc(N)nc4ccc32)cc1,92,95,64
CCOc1ccc(-c2noc(-c3c[nH]c4ccccc4c3=O)n2)cc1,99,93,0
COc1ccc(/C=C/C(=O)Nc2ccc(-c3ccncc3)cc2)cc1CCCN(C)C.O=C(O)/C=C\C(=O)O,100,86,3
CCCCCCCN1CC[C@@H](CCCc2ccnc3ccc(OCCN4CCNCC4)cc23)[C@@H](CC)C1.Cl,100,98,82
O=[N+]([O-])c1cccc(/C=N/Nc2ccnc3ccc(C(F)(F)F)cc23)c1,96,35,0
N#Cc1cccc(-c2cnc(N)c(-c3nc4cc(S(N)(=O)=O)ccc4[nH]3)c2)c1,100,99,16

SMILES,Inhibition (Plasmodium falciparum [1]) [%],Inhibition (Plasmodium falciparum [2]) [%],Inhibition (HepG2) [%]
CNC(=O)c1ccccc1Nc1nc(Nc2ccc(C(=O)O)cc2)ncc1Cl.Cl,92,92,60
Cc1cc(-c2cccc(CNCc3ccccc3)c2)ccc1S(=O)(=O)NCCN1CCCC1.O=C(O)C(F)(F)F,98,58,40
Oc1ccc(Nc2ccnc3cc(Cl)ccc23)cc1,100,97,0
CC(C)NCc1cccc(-c2cccc(NC(=O)c3cccc(C#N)c3)c2)c1.O=C(O)C(F)(F)F,99,22,12
CCCNC(=O)c1ccc(N2CCC(c3ccccc3C)CC2)nc1.O=C(O)C(F)(F)F,86,80,6
COc1ccc(C2CC(=O)C3=C(C2)NC(C)=C(C(=O)OC2CCCC2)C3c2ccc(O)cc2)cc1OC (stereo unspecified),97,92,0
Clc1cccc(Nc2ccc3c(N4CCCCC4)ncnc3n2)c1,97,93,54
O=C(Nc1ccc(Cn2ncc(N3CCCNCC3)c(Cl)c2=O)cc1)Nc1ccc(SC(F)(F)F)cc1.O=C(O)C(F)(F)F,93,68,9
Cc1ccc2nc(C)cc(N/N=C/c3ccc([N+](=O)[O-])o3)c2c1,100,99,15
CCOc1cc2c(cc1OCC)C(c1ccc(O)c(Cl)c1)NCC2.Cl (stereo unspecified),98,98,6
Cc1nc(N)nc(N)c1CCCOc1cccc(Cl)c1,96,0,16
N#Cc1nc2ccc(OCCN(Cc3ccccc3C(F)(F)F)c3ccc(C#N)c(C(F)(F)F)c3)cc2s1,93,47,23
CCCC(C)Nc1nc(C)cc(NCCC(=O)Nc2ccccc2)n1.O=C(O)C(F)(F)F (stereo unspecified),96,11,12
CCNc1cc(C(=O)N[C@@H](Cc2ccccc2)[C@H](O)CNCc2cccc(OC)c2C)cc(N2CCCCS2(=O)=O)c1.O=CO,97,98,8
CN(C)CCNC(=O)c1ccc(-c2cnc3ccc(NCc4ccc(Cl)c(Cl)c4)nn23)cc1,98,98,60
CCOC(=O)c1nc(-c2ccccc2)[nH]c1-n1nc(C)cc1C,92,9,7
